Compounds with a hit are over-represented: about 3.1% of the library has one in this group of screens.
PMP22 txn: PMP22 gene transcription modulation; S16 Pmp22-F2sN Schwann cells, FLuc/NLuc coincidence luminescence, 24 h; Potency, µM (doses to about 57.5 µM), for inactives: at the top dose activity change, negative = inhibition, actives largely listed as inhibitors; 2% of 43,000 active; AID 1508649; active = clear falling dose curves in both reporters; inconclusive = both reporters move, but less clearly or upward; inactive = either reporter flat; the % is the NLuc reporter signal
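Transcriptional readout in edited S16(c9) cells: two luciferases reported from the Pmp22 locus, measured in turn after 24 h compound incubation.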
S16 viability: toxic to S16 Pmp22-F2sN Schwann cells; S16 Pmp22-F2sN Schwann cells (luciferase reporters placed in the Pmp22 gene) viability, CellTiter-Glo, 24 h; Potency, µM (doses to about 57.5 µM), without a hit: at the highest dose activity change, negative = cytotoxicity, most hits filed as cytotoxic; 0.48% of 43,000 active; also: nearly all actives have a fitted effect of over 65% in size
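Seed 500-1,000 S16 Pmp22-F2sN cells per well in phenol-red-free DMEM with 10% heat-inactivated FBS; pin-add 23 nL compound; incubate 24 h at 37C; add CellTiter-Glo, wait 15 min protected from light; read luminescence.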
p53null 32C kill: kills p53 null cells at the permissive temperature. H1299-neo p53 null cells, ATP luminescence, 24 h, 32C. Potency, µM (doses to about 46.1 µM), inactives show top-dose activity change, negative = cytotoxicity, most hits filed as cytotoxic. 0.62% of 55,000 active;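 also: 0% = DMSO only and -100% = full killing by 100 µM tamoxifen; nearly all actives have a fitted effect of over 55% in size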
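ATP-content luminescence in p53-null H1299-neo cells after 24 h compound exposure (up to 46 uM) at 32C permissive temperature; 0% and 100% killing set by DMSO and 100 uM tamoxifen; Hill-equation AC50.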
p53null 39C tox: selectivity test: cytotoxicity in p53 null cells, nonpermissive temperature; H1299 p53-null (neo) cells, 39C, ATPlite viability, 24 h; Potency, µM (series often up to 46.1 µM), for inactives: at the top dose activity, negative = cell killing, hits mostly cytotoxic; 0.97% of 55,000 active;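 also: 0% = DMSO only and -100% = full killing by 100 µM tamoxifen; nearly all actives have a fitted effect of over 50% in size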
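Concentration-response (up to 46 uM) was run for 24 h at the nonpermissive 39C on H1299-p53A138V or H1299-neo cells. ATP content was measured with ATPlite luminescence. AC50 values were Hill-modeled after normalizing between DMSO and 100 uM tamoxifen killing.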
OvCa metastasis: blocks SKOV3ip1 adhesion and invasion in omental model; SKOV3ip1-GFP adhesion/invasion on 3D omental model, fluorescence; Potency, µM (highest dose often 45.8 µM), for inactives: top-dose activity change, negative = inhibition, most hits filed as inhibitors; 0.1% of 46,000 active; AID 1963576;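 also: plate controls were DMSO wells for no effect and tomatine positive control wells for full effect; nearly all actives have a fitted effect of over 65% in size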
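Primary human omental fibroblast/mesothelial 3D culture pre-formed 48 h. SKOV3ip1-GFP cells added with compounds (0.36-46 umol/L), incubated 2 h RT/16 h 37 C, fixed; GFP cells quantified at 488/509 nm.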
mTORC1 inh: reduces mTORC1 signaling in Tsc2 and p53 null MEF cells. 0.78% of 44,000 active. AID 493208. Potency, µM (highest dose often 38.3 µM), without a hit: top-dose activity change, negative = inhibition, most hits filed as inhibitors. Tsc2-/- p53-/- MEF, phospho-rpS6 immunofluorescence/PI, 24 h;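 also: plate controls were DMSO for no effect and rapamycin for full effect; nearly all actives have a fitted effect of over 50% in size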
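Tsc2-/-, p53-/- MEFs (empty-vector stable line) in DMEM + 10% FBS were treated with compounds 24 h at 37 degree Celsius, fixed, and immunostained for phospho-rpS6 (Alexa-488) with propidium iodide counterstain. Laser-scanning cytometry gave % positive cells, normalized against 7.5 nM rapamycin and DMSO.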
Active calls of the source: *; i = inactive; ? = inconclusive; . = no result shown. Unless noted, calls follow the shape of the dose curve; as a rule, active = well fitted curve in the direction sought with a large enough effect; inconclusive = small, poorly fitted or top-dose-only effect, or another doubt; inactive = no such curve, though single readings can be large; an effect the other way counts as inactive or inconclusive. Unless noted, % is scaled to controls: 0 for no effect and ±100 for the full control effect; potency is read from the fitted curve at half-maximal effect.

SMILES | PMP22 txn | S16 viability | p53null 32C kill | p53null 39C tox | OvCa metastasis | mTORC1 inh
COc1cccc(NC(=O)CSc2c3c(nc4ccccc24)CCCC3)c1 | ? | ? | 54% | -16% | 11µM* | ?
COC(=O)c1ccc(-c2nc3cc(N)ccc3o2)cc1 | . | . | ? | -14% | . | .
O=C(CSc1c2c(nc3cc(Cl)ccc13)CCCC2)NCc1ccccc1Cl | ? | ? | 12% | ? | ? | -26%
O=C(Nc1ccc2nc(SCC(=O)N3CCOCC3)sc2c1)c1cccc(Cl)c1 | -8% | 3% | 32µM* | ? | i | -12%
COCCOC(=O)C1=C(C)NC2=C(C(=O)CC(c3ccccc3OC)C2)C1c1cccc(O)c1 (stereo unspecified) | . | . | . | . | 8% | .
COc1ccc(/C=C/C(=O)Nc2ccc3nc(N4CCC(C)CC4)cc(C)c3c2)cc1 | -1% | ? | 2% | 3% | 6% | -10%
O=C(NCCc1ccccc1Cl)c1ccc2c(c1)nc1n2CCCCC1 | 17% | -2% | 3.2µM* | 2.5µM* | ? | 0%
CCCCN(C)CCNC(=O)C1CCN(c2nc3ccc(CC)cc3s2)CC1 | ? | ? | ? | 3.2µM* | ? | 12µM*
Cc1ccc(CN2C(=O)c3ccccc3Sc3ccc(C(=O)NCCCN4CCOCC4)cc32)cc1 | ? | -28% | -12% | ? | i | 12µM*
CCC[C@H](Nc1nc(-c2ccc(NC(=O)NCC)c(OC)c2)ncc1C)c1cccnc1 | . | . | . | . | 9% | .
Cc1noc(/C=C/N(C)C)c1S(=O)(=O)N1CCCC(C(=O)Nc2ccc(F)cc2F)C1 (stereo unspecified) | -40% | 2% | 36% | 18% | -6% | 18µM*
Cc1ccc(Cl)cc1NC(=O)c1cnn2c(C(F)F)cc(-c3ccccc3)nc12 | -26% | 15% | -5% | -2% | 5% | -29%
Cc1nc2c(-c3ccccc3)c(C)[nH]n2c(=O)c1Cc1ccc(C(C)C)cc1 | ? | 8.9µM* | . | . | ? | 5%
COCCCNC(=O)c1ccc(Cn2c(SCc3ccc(F)cc3)nc3cccnc32)cc1 | -10% | -24% | 10µM* | 13µM* | i | -6%
CCOc1ccc(Nc2nc(-c3cccc(Cl)c3)c3c(n2)-c2ccccc2OC3)cc1 | -4% | 1% | ? | ? | -10% | 2.3µM*
CC(C)(C)c1ccc(C(=O)Nc2nnc3n2CCS3)cc1 | ? | -22% | 10µM* | ? | i | ?
Cc1cccc(NS(=O)(=O)c2ccc3nc(-c4ccccc4)[nH]c3c2)c1C | ? | -13% | ? | 11µM* | i | 1%
CCOc1ccc(-n2nc3ccc(NC(=O)c4ccc(-c5cccc(Cl)c5)o4)cc3n2)cc1 | ? | ? | -29% | ? | 15% | 12µM*
Cc1nc(C(=O)NCC(=O)O)c(O)c2ccc(Oc3ccccc3)cc12 | . | . | . | . | 4% | .
Cc1ccccc1C(C(=O)NC1CCCCC1)N(C(=O)CNc1ccc(C#N)cc1)c1cccc(F)c1 (stereo unspecified) | . | . | . | . | 0% | .
O=C(Nc1ccc(Br)cc1)c1ccc(F)c(S(=O)(=O)NC2CCCCCC2)c1 | ? | ? | 46% | 5% | ? | -17%
O=C1CC(c2ccccc2)Cc2[nH]c(=O)c(-c3nc(-c4ccc(Cl)cc4)cs3)cc21 (stereo unspecified) | 0.75µM* | ? | 33% | -2% | -27% | 5.8µM*
COC(=O)N[C@H](C(=O)N1CCC[C@@H]1c1ncc(-c2ccc(-c3ccc(-c4cnc([C@@H]5CCCN5C(=O)[C@@H](NC(=O)OC)C(C)C)[nH]4)cc3)cc2)[nH]1)C(C)C | . | . | . | . | -8% | .
Cc1cc(Br)ccc1NC(=O)C1CCCN(S(=O)(=O)c2cccc3nonc23)C1 (stereo unspecified) | ? | 13% | -7% | -21% | i | -16%
COc1ccc(-c2[nH]nc3nc(-c4cc(OC)c(OC)c(OC)c4)cc(C(=O)O)c23)cc1 | 11% | 5% | -6% | 5% | i | 16µM*
SMILES | PMP22 txn | S16 viability | p53null 32C kill | p53null 39C tox | OvCa metastasis | mTORC1 inh
Cc1cccc(Nc2nc(Nc3cccc(C)c3)nc(N3CCOCC3)n2)c1 | ? | -23% | -6% | 2% | -15% | 1.2µM*
O=C(Nc1cccc(S(=O)(=O)Nc2ccc(Cl)cc2)c1)c1cc2c(s1)CCCC2 | . | . | 8% | 2.8µM* | . | .
COc1ccccc1-c1cc(C(F)(F)F)nc(S(=O)(=O)CCCC(=O)Nc2cc(OC)c(OC)c(OC)c2)n1 | 0% | 8% | ? | ? | 0% | 0%
COC(=O)c1ccc(CSc2nc3c([nH]c4ccccc43)c(=O)n2-c2cccc(OC)c2)o1 | -24% | -7% | 13% | 14% | i | -9%
CCN(CC)CCNC(=O)c1ccc2c(=O)n3nc(Nc4ccccc4OC)sc3nc2c1 | ? | 11% | -19% | ? | i | 0%
COc1ccc(CCC(=O)c2c(O)cc(O[C@@H]3O[C@H](CO)[C@@H](O)[C@H](O)[C@@H]3O[C@@H]3O[C@@H](C)[C@H](O)[C@@H](O)[C@@H]3O)cc2O)cc1O | . | . | . | . | -2% | .
CCN1CCN(CCCNC(=O)c2cnn(-c3ccc(C)cc3)c2C2CCN(C(=O)OC(C)(C)C)CC2)CC1 | -49% | 5% | 2% | 8% | -7% | 1%
Cc1ccc(Cl)cc1N1CCN(C(=O)c2ccc(CS(=O)c3ccccc3)o2)CC1 (stereo unspecified) | 10µM* | ? | 7% | -5% | i | ?
COc1ccc(-c2ccc3c(N4CCOC[C@H]4C)nc(N4CCOC[C@H]4C)nc3n2)cc1CO | . | . | . | . | -15% | .
CC1CCN(c2cc(N3CCN(C)CC3)ccc2NC(=O)c2cc(C#N)c[nH]2)CC1 | . | . | . | . | 23% | .
